About 83,000 compounds went through this panel and 20% of them were active in at least one assay; those are over-represented in the sample as a whole.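 Treatment: one concentration, 48 hours, 96-well format. Scoring: percent growth, with anything below 10 considered active.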 Values without a mark were called inactive. Activity calls are given as the source filed them.

These results are taken from PubChem BioAssay (NCI).

Holding throughout (assay): NCI-60 one-dose screen, 48 h (100 = growth as untreated, 0 = no growth, -100 = all killed)
Holding throughout (details): 10 µM unless noted

The test system of test [1] is HCT-15 colon.
The subject of test [2] is HT29 colon.
Test [3] concerns SNB-75 CNS.
In test [4] the test system is SNB-19 CNS.
Test [5] deals with U251 CNS.
The subject of test [6] is PC-3 prostate.
The subject of test [7] is UACC-62 melanoma.
In test [8] the test system is LOX IMVI melanoma.
Test [9] concerns SK-MEL-28 melanoma.
The test system of test [10] is SK-MEL-5 melanoma.

`CC(C)c1ccc(NC(=O)Cc2ccc(Nc3ncnc4cc(-c5cnn(CCN(C)C)c5)ccc34)cc2)cc1`: the growth is -53.1% [30 µM] (active) in test [1]; -45.4% [30 µM] (active) in test [2]; -82.6% [30 µM] (active) in [3]; -86.1% [30 µM] (active) in test [4]; -65.7% [30 µM] (active) in test [5]; -78.1% [30 µM] (active) in test [6]. The growth in [7] was -89.1% [30 µM] (active); in test [8], -65.1% [30 µM] (active); in test [9], -82.2% [30 µM] (active).

Take `O=C1/C(=C/c2ccccc2[N+](=O)[O-])COc2ccc(O)c(O)c21`: the growth in test [1] is -11.8% (active); in test [2], 5.22% (active); in test [3], 22.8%; in test [4], 26.5%; in test [5], 2.61% (active); in test [6] it was -0.516% (active). Further, the growth is -86.6% (active) in test [7], -73.2% (active) in [8] and -13.6% (active) in [9].

`Clc1ccc2c(NCCCN3CCN(c4nc(N5CCOCC5)nc5ccccc45)CC3)ccnc2c1`: the growth was -32.8% (active) in [1]; -19.2% (active) in [2]; 89.4% in [3]; 21.7% in test [4]; -14.3% (active) in test [5]; 37.5% in [6]. Besides, the growth in test [10] was -96.8% (active); in test [7] it was -33.1% (active); in test [9] it was -85% (active).

For the molecule `COc1cc(/C=C/C(=O)c2ccc(Nc3nc(Nc4ccccc4)nc(Nc4ccc(Cl)cc4)n3)cc2)cc(OC)c1OC`, the growth in test [1] is 55.8%; in test [2] it was 46.8%; in test [3], 57.5%; in test [4] it was 92.8%; in test [5], 37.4%; in [10], 39%. The figures for the growth in test [7], in test [8] and in test [9] were 59.8%, 66.5% and 39.9%, respectively.

With `COC1=CC(c2ccc[nH]2)=N/C1=C\c1[nH]c(C)c(C(=O)OCCn2cc(CCC[C@@H]3Cc4cc(O)ccc4C4CC[C@]5(C)[C@@H](O)CC[C@H]5C43)nn2)c1C` (some centres undefined), the growth in test [1] is 25%; in test [2], 18.9%; in test [3], 44.7%; in test [5], 47.1%; in test [6], 50.4%; in test [10], 88.2%. Moreover, the results for the growth in test [8] and in [9] were -17% (active) and 94.5%, respectively.

As for `CCCCCCN(CCCCCC)CC(O)c1cccc2ccc(Cl)cc12` (centres undefined), the growth is 53.4% in test [1]; 15.9% in [2]; 116% in [3]; 55.2% in test [5]; 37.1% in test [6]; 61.8% in [10]. Besides, the growth was 51.4% in test [7], 34.7% in test [8] and 87.9% in test [9].

Regarding `OC(COc1cccc2ccccc12)CN1CCN(c2ccccc2)CC1` (centres undefined), the growth is 99.6% in test [1]; 94% in test [2]; 81.8% in test [3]; 97.4% in [4]; 95.7% in test [5]; 90.4% in test [10]. Also, the growth in test [7] is 98.2%; in [8] it was 92.1%; in [9] it was 105%.

Turning to `O=c1[nH]c(=O)n(C2CC(O)C(CO)O2)cc1CO` (centres undefined), the growth in test [1] was 98.7%; in test [2], 105%; in [3], 84.3%; in test [4], 30.2%; in [5] it was 2.98% (active); in test [10], 108%. In addition, the figures for the growth in [7], in test [8] and in test [9] were 79.2%, 96.1% and 101%, respectively.

Take `Nc1c(C(=O)Nc2ccccc2)sc2nc3c(cc12)CCCCCC3`: the growth was 16.3% in test [1]; -9.08% (active) in test [2]; 4.5% (active) in test [3]; 9.62% (active) in test [5]; 31.8% in test [6]; 9.45% (active) in test [10]. The growth in [8] was 35.1%; in test [9], 27.8%.

In the case of `C=C1C(=O)O[C@H]2[C@H]1CC/C(COC(=O)/C=C\C(=O)NCc1ccc(Cn3c(=O)sn(-c4ccc(C#N)cc4)c3=O)cc1)=C\CC[C@@]1(C)O[C@@H]21`, the growth is -33.9% (active) in [1]; -13.2% (active) in test [2]; -82.2% (active) in test [3]; -65% (active) in test [4]; -66.4% (active) in test [5]; -62.4% (active) in test [6]. The growth in [7] was -99.4% (active); in [8], -86.8% (active); in test [9], -96.2% (active).

As for `COc1ccc(C2=NC(=O)NC2c2ccc(OC)cc2)cc1` (centres undefined), the growth in test [1] is 48.4%; in [2] it was 37.2%; in test [3], 46.7%; in [4], 58.5%; in test [5], 74.6%; in test [10], 63%. Also, the growth in [7] was 47.2%; in test [8] it was 64%; in [9] it was 72.6%.

On to `Cn1cc(-c2ccc3nc(-c4ccc(CC(=O)Nc5cc(C(C)(C)C)no5)cc4)cnc3c2)cn1`, for which the growth in [1] is 11.5% [30 µM]; in [2], 58.4% [30 µM]; in test [3] it was 26.5% [30 µM]; in [4] it was 53.6% [30 µM]; in test [5], 37.3% [30 µM]; in test [6], 40.2% [30 µM]. The growth in test [7] is 9.8% [30 µM] (active); in [8] it was 20.1% [30 µM]; in [9], 37.5% [30 µM].

`COc1cc(-c2cc(-c3ccc(Nc4nc(Nc5ccccc5)nc(Nc5ccc(Cl)cc5)n4)cc3)nc(N)n2)cc(OC)c1OC`: the growth in [1] was 62.3%; in test [2] it was 52.4%; in test [3], 56.2%; in test [4], 79.6%; in test [5], 42.6%; in test [10], 43.1%. Further, the growth was 49.7% in test [7], 60.2% in test [8] and 86.9% in [9].

`COc1ccc(/C=C2\COc3ccc(O)cc3C2=O)cc1OC`: the growth in test [1] was 71.3%; in test [2], 19.9%; in test [3], 91.3%; in test [4] it was 59.5%; in test [5] it was 40.8%; in [6], 64.3%. For the same molecule, the growth in [7] was 77.1%; in test [8], 11.6%; in test [9] it was 97.3%.
